Sampled rows, rich in hits. Any-hit rate of the full collection: about 1.2%.
GC-B act = human GC-B receptor activators, primary screen, HEK293 GC-B cells, cGMP TR-FRET, EC30 CNP; Atrial natriuretic peptide receptor 2 (Homo sapiens), P20594; 0% at EC30 CNP, 100% saturating CNP; activation, % at 10 µM; hit rate 0.11% among 370,000;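 active means activation at 10 µM reaching about 35% in either raw or pattern-adjusted values, limit read from the data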
PLCg1 inh = PLC-gamma1 enzyme inhibitors, primary screen, biochemical, fluorescence, purified enzyme. hit rate 0.84% among 370,000. inhibition, % at 12.2 µM. 1-phosphatidylinositol 4,5-bisphosphate phosphodiesterase gamma-1 (Homo sapiens), P19174. fluorogenic substrate
NPR1 activator = GC-A stimulated cGMP production enhancers – HEK293 GC-A cells, cGMP TR-FRET, EC30 ANP, primary screen | Atrial natriuretic peptide receptor 1 (Homo sapiens), P16066 | 0% at EC30 ANP, 100% saturating ANP | activation, % at 10 µM | hit rate 0.14% among 370,000 | AID 1671463, 2021; in the data active means activation above about 40%
PLC-beta3 inh = human PLC-beta3 inhibitors, primary screen, biochemical, fluorescence; 1-phosphatidylinositol 4,5-bisphosphate phosphodiesterase beta-3 (Homo sapiens), Q01970; Purified PLC-beta3, fluorogenic substrate; inhibition, % at 12.2 µM; hit rate 0.18% among 370,000; in the data active means inhibition above about 11%
Target sequence (Q01970 whole entry, looked up): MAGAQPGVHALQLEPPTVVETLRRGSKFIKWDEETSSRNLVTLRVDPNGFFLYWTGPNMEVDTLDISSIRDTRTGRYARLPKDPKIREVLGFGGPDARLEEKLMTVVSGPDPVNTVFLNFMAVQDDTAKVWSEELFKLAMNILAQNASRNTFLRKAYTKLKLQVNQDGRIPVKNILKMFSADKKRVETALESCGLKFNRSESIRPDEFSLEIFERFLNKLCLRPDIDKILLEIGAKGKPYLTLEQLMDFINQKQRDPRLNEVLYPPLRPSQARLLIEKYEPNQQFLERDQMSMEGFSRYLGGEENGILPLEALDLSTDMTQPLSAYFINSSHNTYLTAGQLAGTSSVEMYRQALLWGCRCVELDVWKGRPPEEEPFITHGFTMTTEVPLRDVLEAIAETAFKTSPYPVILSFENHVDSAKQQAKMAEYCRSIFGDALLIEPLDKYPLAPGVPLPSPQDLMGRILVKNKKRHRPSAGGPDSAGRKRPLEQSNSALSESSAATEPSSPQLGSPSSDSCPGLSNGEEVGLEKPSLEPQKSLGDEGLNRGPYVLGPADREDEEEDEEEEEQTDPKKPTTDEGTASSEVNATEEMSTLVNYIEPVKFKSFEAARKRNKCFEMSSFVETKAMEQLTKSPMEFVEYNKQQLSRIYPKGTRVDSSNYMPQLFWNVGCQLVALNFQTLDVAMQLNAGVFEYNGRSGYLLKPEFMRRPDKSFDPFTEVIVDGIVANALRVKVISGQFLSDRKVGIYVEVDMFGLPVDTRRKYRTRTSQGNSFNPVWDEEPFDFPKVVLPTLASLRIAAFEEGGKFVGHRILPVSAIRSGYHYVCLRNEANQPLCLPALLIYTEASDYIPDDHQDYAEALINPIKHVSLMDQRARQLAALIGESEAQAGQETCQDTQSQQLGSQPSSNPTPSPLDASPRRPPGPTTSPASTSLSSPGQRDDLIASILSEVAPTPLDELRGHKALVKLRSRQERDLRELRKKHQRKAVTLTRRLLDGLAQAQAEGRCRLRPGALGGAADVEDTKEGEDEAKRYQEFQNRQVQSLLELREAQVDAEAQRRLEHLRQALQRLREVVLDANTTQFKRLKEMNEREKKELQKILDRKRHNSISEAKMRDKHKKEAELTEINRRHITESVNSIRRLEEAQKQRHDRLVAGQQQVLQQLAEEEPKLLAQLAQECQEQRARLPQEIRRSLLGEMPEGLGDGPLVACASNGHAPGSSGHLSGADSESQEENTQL
PLCg1 ctr = PLC-gamma1 enzyme inhibitors, counter-screen for PLC-beta3 inhibitor project, biochemical, fluorescence; shares compounds with PLCg1 inh; purified PLC-gamma1, fluorogenic substrate; inhibition, % at 12.3 µM; hit rate 3.1% among 3,300; AID 743258, 2014
PLCbeta3 conf = PLC-beta3 inhibitor confirmation, biochemical, fluorescence, purified enzyme. shares compounds with PLCg1 inh. fluorogenic substrate fluorescence. inhibition, % at 12.3 µM. hit rate 1% among 3,300; in the data active means inhibition above about 11%
A number is an active result; . = inactive; / = not tested or not shown. Unless noted, no stated cut-off is given here; in the data, active means inhibition above about 9.5%; inactive means the rest.

SMILES | GC-B act | PLCg1 inh | NPR1 activator | PLC-beta3 inh | PLCg1 ctr | PLCbeta3 conf
CSc1ccccc1NC(=O)CN(C)CC(=O)Nc1ccc(S(=O)(=O)N2CCCC2)cc1 | . | . | . | . | / | /
Cn1cnc(CCNC(=O)C[C@H]2CC[C@@H]3[C@H](COC[C@H](O)CN3C(=O)C3CCCC3)O2)c1 | . | . | . | . | / | /
Cn1cc(-c2nnnn2-c2ccccc2)c(=O)c2ccccc21 | . | . | . | 12 | . | .
CN(C)S(=O)(=O)c1ccc(C(=O)Nc2nnc(Cc3ccccc3)s2)cc1 | . | . | . | 11 | . | .
Cn1cccc1C(=O)NC(=O)COC(=O)CC12CC3CC(CC(Br)(C3)C1)C2 | . | . | . | . | / | /
COc1cccc(CNC(=O)COC(=O)c2c(C)nn(-c3ccccc3)c2Cl)c1 | . | . | . | . | / | /
Cc1ccc(C)c(OCc2nc(-c3cccnc3)no2)c1 | . | 9.8 | . | . | . | .
CCOc1ccccc1N/C=C(\C#N)c1nc2ccccc2n1C | . | 9.6 | . | . | . | .
Nc1ccc2c(c1)C(=O)N(CCCC(=O)O)C2=O | . | . | . | . | / | /
COC(=O)[C@@H]1CC[C@@](C)(c2ccc(OC)cc2)C1(C)C | . | 14 | . | . | . | .
Nc1nc(SCC(=O)Nc2ccccc2Oc2ccccc2)n[nH]1 | . | . | . | 11.7 | . | .
Cc1cccc(OC(C)C(=O)N(Cc2cccs2)C2CCS(=O)(=O)C2)c1C (stereo not drawn) | . | 13 | . | . | . | .
CCOc1ccc(CC2S/C(=N/c3ccccn3)NC2=O)cc1 (stereo not drawn) | . | 11 | . | . | . | .
COc1ccc(-c2cc3nc(NCCCN(C)C)n(C)c(=O)c3s2)cc1OC | . | . | . | . | / | /
CC(C)CCNC(=O)c1cc([N+](=O)[O-])ccc1N1CCOCC1 | . | . | . | . | / | /
CC(/C=C/c1cccc([N+](=O)[O-])c1)=N\NC(=O)c1ccncc1 | . | 13.1 | . | . | . | .
CC(OC(=O)c1ccc2c(c1)OCO2)C(=O)NC1CCCCC1C (stereo not drawn) | . | . | . | . | / | /
CC1=C(C(=O)N2CCOCC2)C(c2ccc(C)cc2)NC(=S)N1 (stereo not drawn) | 65 | . | 59 | . | / | /
Cc1cc(C)cc(OCC(=O)Nc2ccc(N3CCN(C(=O)c4ccco4)CC3)cc2)c1 | . | . | . | . | / | /
Cc1ccc(NS(=O)(=O)N2CCOCC2)cc1 | . | 12.0 | . | . | . | .
COc1ccc(NS(=O)(=O)Cc2ccccc2Cl)cn1 | . | 12 | . | . | . | .
CN(CCO)S(=O)(=O)c1ccc2c(c1)C(=NO)c1cc(S(=O)(=O)N(C)CCO)ccc1-2 | . | . | . | . | / | /
C=CCC[C@@H](Cc1ccc(F)cc1)C(=O)OC[C@@H](NC(=O)[C@H](CC=C)CC(=O)N(CCO)Cc1ccccc1)c1ccccc1 | . | . | . | . | / | /
COc1ccccc1-n1c(=O)c2c3c(sc2n2c(SC)nnc12)CCC3 | . | . | . | . | / | /
O=C(/C=C/c1cccc([N+](=O)[O-])c1)Nn1c(-c2ccccc2F)nc2ccccc2c1=O | . | 12 | . | . | . | .
SMILES | GC-B act | PLCg1 inh | NPR1 activator | PLC-beta3 inh | PLCg1 ctr | PLCbeta3 conf
CSc1cccc(NC(=O)CN(c2ccc(C)cc2C)S(C)(=O)=O)c1 | . | . | . | . | / | /
CN(C)c1ccc(NC(=O)Cc2ccccc2)c2ccccc12 | . | . | . | . | / | /
O=C(NCc1nc2ccccc2[nH]1)C1=C[C@H](c2coc3ccccc3c2=O)C[C@H](OCCCCO)O1 | . | . | . | . | / | /
Cc1ccc(-c2nn(-c3ccccc3)cc2C(=O)Nc2ccc(C)c(S(=O)(=O)N3CCOCC3)c2)cc1 | . | 9.6 | . | . | . | .
CCCCCC(=O)Nc1ccc(N2CCN(S(C)(=O)=O)CC2)cc1 | . | 9.7 | . | . | . | .
COc1ccc(CCN(C)C2CCCN(C(=O)CCSC)C2)cc1OC (stereo not drawn) | . | . | . | . | / | /
COc1ccc(S[C@@H](CCN2CC[C@H](C)CCC2=O)c2ccccc2)cc1 | . | 9.7 | . | . | . | .
O=C(O)c1ccc(N/N=C/c2cn(Cc3ccc(F)cc3)c3ccccc23)cc1 | . | . | . | . | / | /
CCOC(=O)c1ncn2c1C(=O)OC2(C)C | . | 15 | . | . | . | .
CC1(C(=O)NS(=O)(=O)c2cccc(C#N)c2)CCN1C(=O)C1CCCCC1 (stereo not drawn) | . | . | . | . | / | /
O=C(Cc1cccs1)Nc1nc(-c2ccc(F)cc2F)cs1 | . | 12.6 | . | . | . | .
O=C(Cc1cccs1)N1CCC(c2nc3c(nnn3Cc3ccccc3)c(=O)[nH]2)CC1 | . | 10 | . | 12 | . | 12
COc1ccc(OC)c(NC(=O)CCNS(=O)(=O)c2ccc3c(c2)oc(=O)n3C)c1 | . | . | . | 12 | . | .
Fc1ccccc1CSc1nnc2ccc(-c3ccncc3)nn12 | . | . | . | . | / | /
N/C(=N\OC(=O)c1cc(Cl)ccc1Cl)c1ccncc1 | . | . | . | . | / | /
Cc1ccc(-c2c(NC(=O)c3ccc(F)cc3)nc3ncccn23)cc1 | . | . | . | . | / | /
COc1ccc(CCNc2cn[nH]c(=O)c2Cl)cc1OC | . | . | . | . | / | /
O=[N+]([O-])c1ccccc1S(=O)(=O)N1CCc2ccccc2C1 | . | . | . | 12 | . | .
O=C(NC(=S)Nc1cccc(Cl)c1N1CCOCC1)c1cccs1 | . | 9.9 | . | . | . | .
COc1ccc(NC(=O)C(Sc2nnc(-c3ccncc3)n2-c2ccccc2C)c2ccccc2)cc1Cl (stereo not drawn) | . | 11 | . | . | . | .
CC(C)C[C@H]1COc2cccc(F)c2S(=O)(=O)N1Cc1cn(CC2CCCCC2)nn1 | . | . | . | . | / | /
COc1ccc(CNCC(O)COc2ccc(C(C)(C)c3ccccc3)cc2)cc1 (stereo not drawn) | . | 10.9 | . | . | . | .
COC(=O)[C@H](CC(C)C)NC(=O)Nc1ccc2c(c1)OCCO2 | . | 12 | . | . | . | .
CC(=O)c1c(C)[nH]c(C(=O)OCC(=O)Nc2cc(Cl)ccc2[N+](=O)[O-])c1C | . | 11 | . | . | / | /
CCOc1ccc(N(CC(=O)NC2CCCC2)C(=O)CCC(=O)Nc2ccccn2)cc1 | . | . | . | . | / | /
COc1ccccc1C(=O)Nc1ccc(OCC(=O)N2C(C)CCCC2C)cc1 (stereo not drawn) | . | . | . | . | / | /

Source: PubChem
